# Data: PubChem BioAssay (NCI)
# This is part of a sample that, as a whole, favours compounds with a hit. Of some 83,000 tested, about 20% had one in any assay.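 Negative percent growth values reflect cell death: -40 means 40% of the cells present at the start died, and -100 means all died.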 Values without a mark were called inactive. Calls of active or inactive are those of the source. Rule for the calls: active = growth percent below 10; inactive = the rest.
# Tests used:
# Assay in all cases: NCI-60 one-dose screen, 48 h (100 = growth as untreated, 0 = no growth, -100 = all killed)
# Conditions in all cases: 10 µM unless noted
# [1] = tested on: SK-MEL-2 melanoma
# [2] = tested on: SN12C renal
# [3] = tested on: UO-31 renal
# [4] = tested on: TK-10 renal
# [5] = tested on: ACHN renal
# [6] = tested on: CAKI-1 renal
# [7] = tested on: A498 renal
# [8] = tested on: CCRF-CEM leukemia
# [9] = tested on: MOLT-4 leukemia
SMILES,growth [1],growth [2],growth [3],growth [4],growth [5],growth [6],growth [7],growth [8],growth [9]
O=C1/C(=C/c2ccccc2O)C(=S)SN1Cc1ccco1,81.4%,93.8%,84.4%,98.8%,106%,119%,95.2%,70.7%,99%
COc1cccc(CCN2C(=O)CCC3=C2CCC3=O)c1,145%,99.4%,85.7%,107%,99.8%,98%,114%,–,105%
Cn1c(N2N=C(c3ccc(Cl)cc3)CC2c2ccccc2)nc(-c2ccccc2)c(C#N)c1=O (stereo not given),78.4%,67.3%,60.5%,117%,77.2%,63.7%,79.6%,–,60.1%
Oc1c(N=Nc2nn[nH]n2)ccc2ccccc12,107%,84.3%,59.1%,132%,86.8%,98.2%,102%,–,99.2%
COc1ccc(NC(=O)c2ccc(-c3ccccc3)cc2)c(C(N)=O)c1,99.6%,96.6%,79.6%,118%,102%,103%,97%,90%,84.6%
C=CCN(/C=C/CN(CC=C)CC=C)CC=C,115%,104%,90.1%,96.9%,93.2%,69.7%,91.8%,–,96.4%
COc1ccc(OC)c2c1CCC1(C2)NC(=O)NC1=O (stereo not given),118%,97.3%,82.3%,114%,103%,91.3%,104%,–,104%
COC(=O)[C@H](Cc1cnc[nH]1)NC(=O)[C@@H](NC(=O)Nc1cc(C(F)(F)F)cc(C(F)(F)F)c1)C(C)C,-93% [100 µM] (active),-96.3% [100 µM] (active),-21.7% [100 µM] (active),-95% [100 µM] (active),-58.3% [100 µM] (active),40.9% [100 µM],-87.8% [100 µM] (active),–,-45.5% [100 µM] (active)
COC(=O)[C@H](Cc1cn(C)cn1)NC(=O)[C@H](C)NC(=O)Nc1cc(C(F)(F)F)cc(C(F)(F)F)c1,-90.1% [100 µM] (active),-82.4% [100 µM] (active),-92.7% [100 µM] (active),-96.4% [100 µM] (active),-90% [100 µM] (active),73.1% [100 µM],-88.4% [100 µM] (active),–,-27.4% [100 µM] (active)
CC(C)OP(=O)(OC(C)C)c1ncc(-c2ccc(C(F)(F)F)cc2)c(NC2CCCCCC2)n1,-85.1% [33.3 µM] (active),-72.9% [33.3 µM] (active),-91.5% [33.3 µM] (active),1.08% [33.3 µM] (active),-1.03% [33.3 µM] (active),-29.4% [33.3 µM] (active),-94% [33.3 µM] (active),–,-46.2% [33.3 µM] (active)
COc1cc(-c2nc3sc4c(c3c(=O)[nH]2)CCCCCC4)cc(OC)c1OC,16.4%,22.1%,27.8%,47.6%,44.5%,19.9%,-12.3% (active),14.3%,14.6%
[N-]=[N+]=NCc1ncc(-c2ccc(C(F)(F)F)cc2)c(NC2CCCCCC2)n1,78.2% [50 µM],85.2% [50 µM],50% [50 µM],112% [50 µM],73.1% [50 µM],84.3% [50 µM],82.5% [50 µM],–,54.7% [50 µM]
Cc1ccc(-c2c3c(N)c4c(nc3nc3c2c(C)nn3-c2ccccc2)CCC4)cc1,88.6%,94.1%,50.5%,100%,12%,99.2%,107%,–,60.9%
COc1ccc(-c2nnc3c4[nH]cnc4ncn23)c(OC)c1,29.9%,55.3%,23.3%,10.8%,28.2%,20.9%,80.4%,12.6%,8.73% (active)
CSc1nc(-c2ccc(O)cc2O)c2c(=O)[nH]c(Nc3ccc(S(=O)(=O)Nc4nc(C)cc(C)n4)cc3)nc2n1,81.2%,107%,112%,123%,93.3%,1120%,113%,103%,104%
C/C(=C\CCc1ccsc1)CC/C=C(\C)CCCN1CCSCC1,89.3%,78.9%,59.9%,108%,94.7%,87.5%,23.5%,73.7%,81.2%
COC(=O)[C@H](Cc1cn(C)cn1)NC(=O)[C@@H](NC(=O)Nc1cc(C(F)(F)F)cc(C(F)(F)F)c1)C(C)C,-88.7% [100 µM] (active),-85.8% [100 µM] (active),-94.9% [100 µM] (active),-98.7% [100 µM] (active),-98.4% [100 µM] (active),-91.3% [100 µM] (active),-89.4% [100 µM] (active),–,-56.2% [100 µM] (active)
CC(NNC(=S)N1CCCCCC1)c1ccc2ccccc2n1 (stereo not given),90.2%,37.3%,9.9% (active),41.9%,16.7%,-9.22% (active),71.1%,–,28.3%
Cc1ccc(-c2c3c(N)nc(-c4ccncc4)nc3nc3c2c(C)nn3-c2ccccc2)cc1,-7.11% (active),26.8%,93.4%,12.3%,53.2%,72.5%,82.7%,–,65.3%
FC(F)(F)c1ccc(-c2cnc(-c3nn[nH]n3)nc2NC2CCCCCC2)cc1,47.3% [50 µM],50.9% [50 µM],38.2% [50 µM],105% [50 µM],68.9% [50 µM],36.8% [50 µM],61.5% [50 µM],–,25.4% [50 µM]
CCCCCCCC[Si](OCC)(OCC)OCC,102%,106%,81.1%,90.8%,98.2%,54.9%,105%,–,95.7%
CC(C)CNc1nc(N=[N+]=[N-])nc(NCC(C)C)n1,71.9% [100 µM],70.8% [100 µM],47.3% [100 µM],77.5% [100 µM],53.6% [100 µM],4.03% [100 µM] (active),35.5% [100 µM],–,34.4% [100 µM]
CCCCCCCCCCCCCCCCNC(=O)Nc1ccc2ccccc2c1,118%,89.7%,104%,110%,108%,107%,104%,–,105%
c1ccc(COc2ccc(Nc3ncnc4c3cnn4-c3ccccc3)cc2)cc1,115%,97.4%,79.6%,111%,104%,99.1%,77.9%,80.8%,93.1%
FCc1ncc(-c2ccc(C(F)(F)F)cc2)c(NC2CCCCCC2)n1,-40.8% [100 µM] (active),-30.3% [100 µM] (active),11.1% [100 µM],38% [100 µM],8.81% [100 µM] (active),0.556% [100 µM] (active),-19.4% [100 µM] (active),–,-20.3% [100 µM] (active)
CNc1nc(NC2CCCC2)nc(Sc2ccc(OC)cc2)n1,9.28% [100 µM] (active),28.5% [100 µM],12.8% [100 µM],42.1% [100 µM],21% [100 µM],0.0278% [100 µM] (active),10.1% [100 µM],–,-5.92% [100 µM] (active)
CCOC(=O)/C(=C/CC/C(C)=C/CC/C(C)=C/CCc1ccoc1)CC(=O)N1CCCCC1,-19% (active),47.2%,25.1%,63.7%,55.2%,60.7%,-20.2% (active),22.7%,0.624% (active)
CCCCCCCCCCOC(C)=O,116%,103%,89%,116%,98.8%,79.8%,108%,–,103%
CC1CC=CCC1C1OCC(C)(C)CO1 (stereo not given),124%,103%,97.7%,111%,106%,106%,103%,–,102%
